From PubChem BioAssay (NCI)
This is part of a sample that, as a whole, favours compounds with a hit. Of some 83,000 tested, about 20% had one in any assay.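 96-well plates, one dose, 48 hours. Percent growth reported; active if below 10.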 Calls of active or inactive are those of the source.

Experiments:
Assay in all cases: NCI-60 one-dose screen, 48 h (100 = growth as untreated, 0 = no growth, -100 = all killed)
Conditions in all cases: 10 µM unless noted
HCT-15 colon = test system: HCT-15 colon
HT29 colon = test system: HT29 colon
SNB-75 CNS = test system: SNB-75 CNS
SNB-19 CNS = test system: SNB-19 CNS
U251 CNS = test system: U251 CNS
PC-3 prostate = test system: PC-3 prostate
SK-MEL-5 melanoma = test system: SK-MEL-5 melanoma
UACC-62 melanoma = test system: UACC-62 melanoma
LOX IMVI melanoma = test system: LOX IMVI melanoma
SK-MEL-28 melanoma = test system: SK-MEL-28 melanoma

Measured: growth

COc1ccc(-c2nc(C(Cl)Cl)nc3cc(-c4ccccc4)nn23)cc1
active: HCT-15 colon 4.52% | HT29 colon -20.2% | SNB-75 CNS -9.44% | SNB-19 CNS 5.79% | U251 CNS -51.7% | SK-MEL-28 melanoma -46.4%
inactive: PC-3 prostate 35.5% | SK-MEL-5 melanoma 34.1% | UACC-62 melanoma 37.9% | LOX IMVI melanoma 23.7%

CN(C)C(=O)c1cc(-c2ccc3ncnc(NCc4ccccc4)c3c2)cnc1N
inactive: HCT-15 colon 105% | HT29 colon 101% | SNB-75 CNS 33.4% | SNB-19 CNS 88.7% | U251 CNS 99% | PC-3 prostate 85.7% | SK-MEL-5 melanoma 93.9% | UACC-62 melanoma 89.3% | LOX IMVI melanoma 75% | SK-MEL-28 melanoma 91.4%

CS(=O)(=O)c1ccc(-n2cc(/C=N/O)c(-c3ccccc3)n2)cc1
active: LOX IMVI melanoma -79.5%
inactive: HCT-15 colon 76.6% | HT29 colon 97.4% | SNB-75 CNS 87.7% | SNB-19 CNS 71.2% | U251 CNS 72.1% | PC-3 prostate 71% | SK-MEL-5 melanoma 21.2% | UACC-62 melanoma 66.6% | SK-MEL-28 melanoma 93.3%

CCOC(=O)C(=O)CC(=O)N1C(=S)NC(=O)C1CC(C)C (stereo not given)
inactive: HCT-15 colon 94.8% | HT29 colon 113% | SNB-75 CNS 100% | SNB-19 CNS 99.9% | U251 CNS 105% | PC-3 prostate 103% | SK-MEL-5 melanoma 95.6% | UACC-62 melanoma 96.3% | LOX IMVI melanoma 98% | SK-MEL-28 melanoma 99.6%

CCc1cccc2c3c(sc12)C(c1ccc(Cl)cc1)C(C#N)=C(/N=C/c1ccc(Cl)cc1)O3 (stereo not given)
active: HT29 colon 7.88% | SNB-75 CNS -13.9%
inactive: HCT-15 colon 25% | SNB-19 CNS 20.1% | U251 CNS 20.5% | PC-3 prostate 16.5% | SK-MEL-5 melanoma 14.5% | UACC-62 melanoma 10.7% | LOX IMVI melanoma 26.5% | SK-MEL-28 melanoma 56.7%

C[C@@H]1C[C@H]2C(=O)O[C@@H](C)C(NC(=O)[C@H](Cc3cc(F)cc(F)c3)NC(=O)Nc3ccc(C4CC4)cc3F)C(=O)N3CCC[C@H]3C(=O)N3CCCC[C@H]3C(=O)N[C@@H](CO)C(=O)N2C1 (stereo not given in full)
inactive: HCT-15 colon 14.1% | HT29 colon 25.4% | SNB-75 CNS 31.5% | SNB-19 CNS 27.9% | U251 CNS 29.8% | PC-3 prostate 11.5% | UACC-62 melanoma 21.3% | LOX IMVI melanoma 30.4% | SK-MEL-28 melanoma 41.1%
active: SK-MEL-5 melanoma -15.9%

O=C(NNc1nc2cc(F)c(F)cc2n2cccc12)c1cnccn1
inactive: HCT-15 colon 13.9% | HT29 colon 36.8% | SNB-75 CNS 54.7% | SNB-19 CNS 31.5% | U251 CNS 26.4% | PC-3 prostate 29.4% | SK-MEL-5 melanoma 29.3% | UACC-62 melanoma 22.2% | LOX IMVI melanoma 11.4% | SK-MEL-28 melanoma 36%

C#Cc1nc(C(=O)NCCC(=O)Nc2ccc(NC(=O)c3ccc(/C=C/C(=O)c4nccn4C)cc3)cc2)cs1
active: HT29 colon 2.68% | U251 CNS 3.44% | LOX IMVI melanoma -90.1%
inactive: HCT-15 colon 16.7% | SNB-75 CNS 56.6% | SNB-19 CNS 35.1% | PC-3 prostate 42.5% | SK-MEL-5 melanoma 87% | UACC-62 melanoma 38.6% | SK-MEL-28 melanoma 84.8%

N/C(=N\C(N)=N\c1nc2ccccc2s1)c1ccncc1Cl
inactive: HCT-15 colon 33% | HT29 colon 18.8% | SNB-19 CNS 38.2% | U251 CNS 31.8% | PC-3 prostate 29.5% | SK-MEL-5 melanoma 39.2% | UACC-62 melanoma 28% | LOX IMVI melanoma 41.3% | SK-MEL-28 melanoma 58.3%
active: SNB-75 CNS 7.82%

CCn1c2ccccc2c2cc(-n3nncc3-c3ccccc3)ccc21
active: HCT-15 colon 8.42% | HT29 colon 2.01% | SK-MEL-5 melanoma -11.7% | LOX IMVI melanoma -29.5%
inactive: SNB-75 CNS 27.4% | SNB-19 CNS 24.1% | U251 CNS 25.1% | PC-3 prostate 29.1% | UACC-62 melanoma 35.5% | SK-MEL-28 melanoma 66.4%

Nc1cc(F)ccc1NC(=O)c1ccc(NC(=O)C/C=C/c2cccnc2)cc1
inactive: HCT-15 colon 29.5% | HT29 colon 24.5% | SNB-75 CNS 51.3% | SNB-19 CNS 46.7% | U251 CNS 34.1% | PC-3 prostate 36.6% | SK-MEL-5 melanoma 49.7% | UACC-62 melanoma 42.1% | SK-MEL-28 melanoma 49.4%

CS(=O)(=O)c1ccc(-c2nn(-c3ccccc3)cc2/C=N/NC(=O)c2nc(N)n[nH]2)cc1
inactive: HCT-15 colon 88.9% | HT29 colon 101% | SNB-75 CNS 103% | SNB-19 CNS 101% | U251 CNS 101% | PC-3 prostate 100% | SK-MEL-5 melanoma 98.6% | UACC-62 melanoma 90.8% | LOX IMVI melanoma 84.7% | SK-MEL-28 melanoma 108%

Cc1occc1-c1nc2s/c(=C/c3ccc(-c4cc(C(F)(F)F)ccc4Cl)o3)c(=O)n2n1
inactive: HCT-15 colon 104% | HT29 colon 106% | SNB-75 CNS 97.5% | SNB-19 CNS 98.5% | U251 CNS 105% | PC-3 prostate 97.7% | SK-MEL-5 melanoma 99.7% | UACC-62 melanoma 93.8% | SK-MEL-28 melanoma 112%

NS(=O)(=O)c1ccc(Nc2nc(SCc3ccccc3)nc3ccccc23)cc1
inactive: HCT-15 colon 39.1% | HT29 colon 41% | SNB-75 CNS 70.5% | SNB-19 CNS 78.2% | U251 CNS 60.1% | PC-3 prostate 54.1% | SK-MEL-5 melanoma 49.8% | UACC-62 melanoma 70% | SK-MEL-28 melanoma 91.6%

COc1ccccc1-n1cc(C#N)c(N)c1C(=O)c1ccc(Br)cc1
inactive: HCT-15 colon 35.1% | HT29 colon 44.6% | SNB-75 CNS 74.5% | SNB-19 CNS 71.1% | U251 CNS 66.8% | PC-3 prostate 63.4% | SK-MEL-5 melanoma 77.4% | UACC-62 melanoma 45.2% | LOX IMVI melanoma 66.2% | SK-MEL-28 melanoma 69%

COc1cc2nc(Cl)nc(Nc3cccc(C4=Nc5c(N)nc(N)nc5NC(c5ccccc5)C4)c3)c2cc1OC (stereo not given)
inactive: HCT-15 colon 48.6% | HT29 colon 90.3% | SNB-75 CNS 75% | SNB-19 CNS 95.6% | U251 CNS 60.4% | PC-3 prostate 75.1% | SK-MEL-5 melanoma 73.6% | UACC-62 melanoma 91.3% | SK-MEL-28 melanoma 105%

COc1ccccc1NC1=C(Cl)C(=O)c2nc(C)ccc2C1=O
inactive: HT29 colon 75% | SNB-75 CNS 105% | SNB-19 CNS 38.9% | U251 CNS 62.8% | PC-3 prostate 27.4% | SK-MEL-28 melanoma 14.1%
active: HCT-15 colon -47% | SK-MEL-5 melanoma -93.3% | UACC-62 melanoma -45.8% | LOX IMVI melanoma -73%

CCNC(=O)N1CCc2cc(OC)c(OCCc3ccc(OC)cc3)cc2C1c1ccc(Cl)cc1C (stereo not given)
inactive: SNB-75 CNS 37.9% | SNB-19 CNS 26% | U251 CNS 13.1% | PC-3 prostate 26.1% | UACC-62 melanoma 22.8% | SK-MEL-28 melanoma 43.3%
active: HCT-15 colon 9.66% | HT29 colon 2.45% | SK-MEL-5 melanoma -10.8%

Cc1ccc(-c2cc3nc(C(Cl)Cl)nc(C)n3n2)cc1
inactive: HCT-15 colon 109% | HT29 colon 104% | SNB-75 CNS 129% | SNB-19 CNS 104% | U251 CNS 108% | PC-3 prostate 98.1% | SK-MEL-5 melanoma 98.2% | UACC-62 melanoma 99.6% | SK-MEL-28 melanoma 105%

CN1CCN(Cc2ccc(NC(=O)c3cncc(C#Cc4cnc5ccc(NCCCO)nn45)c3)cc2C(F)(F)F)CC1
active: HCT-15 colon 1.94% | HT29 colon -2.42% | SNB-75 CNS -70.8% | SNB-19 CNS -0.64% | U251 CNS -68% | PC-3 prostate -19.2% | SK-MEL-5 melanoma -87% | UACC-62 melanoma -14.1% | SK-MEL-28 melanoma -21%

CC1(C)CC[C@]2(C(=O)O)CC[C@]3(C)C(=CC[C@@H]4[C@@]5(C)CC/C(=N\OCCC#N)C(C)(C)[C@@H]5CC[C@]43C)[C@@H]2C1
inactive: HCT-15 colon 106% | HT29 colon 109% | SNB-75 CNS 53.4% | SNB-19 CNS 104% | U251 CNS 107% | PC-3 prostate 99.2% | SK-MEL-5 melanoma 98.4% | UACC-62 melanoma 92.6% | SK-MEL-28 melanoma 106%

C[C@H]1c2[nH]c3ccccc3c2C[C@H]2C(=O)N(CCCCCCC(=O)NO)CC(=O)N21
inactive: HCT-15 colon 99.3% | HT29 colon 86.8% | SNB-75 CNS 82.1% | SNB-19 CNS 84.8% | U251 CNS 85.2% | PC-3 prostate 77.7% | SK-MEL-5 melanoma 83% | UACC-62 melanoma 69.6% | SK-MEL-28 melanoma 78.9%

CCO/C=N/C1=C(C#N)C(c2ccc(F)cc2)c2sc3c(CC)cccc3c2O1 (stereo not given)
active: SNB-75 CNS 3.71%
inactive: HCT-15 colon 12.6% | HT29 colon 10.1% | SNB-19 CNS 21.4% | U251 CNS 21.4% | PC-3 prostate 13.6% | SK-MEL-5 melanoma 26.6% | UACC-62 melanoma 16.1% | LOX IMVI melanoma 14.7% | SK-MEL-28 melanoma 61%

Nc1nc(-c2cccc([N+](=O)[O-])c2)c(N=Nc2cccc([N+](=O)[O-])c2)s1
active: SNB-75 CNS -8.63% | U251 CNS -43%
inactive: HCT-15 colon 62% | HT29 colon 94.2% | SNB-19 CNS 20.9% | PC-3 prostate 74.7% | SK-MEL-5 melanoma 63.9% | UACC-62 melanoma 54.7% | SK-MEL-28 melanoma 61.3%

C=C(C=O)[C@@H]1CC[C@]2(C)[C@H](CC=C3[C@H]4[C@@H](C)[C@H](C)CC[C@]4(C(=O)OC)CC[C@]32C)[C@@]1(C)CCC#N
inactive: SNB-75 CNS 67.6% | SNB-19 CNS 25.2%
active: HCT-15 colon -55% | HT29 colon -37.4% | U251 CNS 5.57% | PC-3 prostate 9.4% | SK-MEL-5 melanoma -98% | UACC-62 melanoma -31.9% | LOX IMVI melanoma -86.1% | SK-MEL-28 melanoma -39.4%

CCN(CC)c1ccc2c(c1)Oc1nc(N)c(C#N)c(N)c1C2Sc1ccc(F)cc1 (stereo not given)
active: HCT-15 colon -84.8% | HT29 colon -42.4% | SNB-75 CNS -3.74% | SNB-19 CNS -94.9% | U251 CNS -73.4% | PC-3 prostate -74% | SK-MEL-5 melanoma -96.2% | UACC-62 melanoma -52.5% | LOX IMVI melanoma -92.6% | SK-MEL-28 melanoma -62%
